KinaseGlo FLuc: Counterscreen for Luciferase (Kinase-Glo TM) Inhibition; Kinase-Glo luciferase, ATP luminescence, 8 min; 0.28% of 200,000 active; Potency, µM (top dose mostly 38.3 µM), without a hit: at the highest dose activity change, negative = inhibition, usual class: inhibitors; AID 1379, 2008; note: nearly all actives have a fitted effect of over 60% in size
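Compound is pinned into ATP-containing buffer (10 uM ATP, imidazole pH 7.2, 7 mM MgCl2). Kinase-Glo luciferase reagent is then added. Light output is recorded following an 8-min room-temperature incubation.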
VP16 counter: VP16 counterscreen qHTS for inhibitors of ROR gamma transcriptional activity; Drosophila S2 Gal4-VP16 UAS-luciferase, luminescence, 20 h; Potency, µM (series often up to 53.6 µM), for inactives: at the highest dose activity, negative = inhibition, most hits filed as inhibitors; 3.5% of 310,000 active; AID 2546, 2010;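 note: Gal4-VP16 expression switched on by copper sulfate through the metallothionein promoter; nearly all actives have a fitted effect of over 50% in size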
RORg inh: qHTS for inhibitors of ROR gamma transcriptional activity | Nuclear receptor ROR-gamma (Mus musculus), P51450 | Drosophila S2 Gal4-RORgamma UAS-luciferase reporter, 20 h | Potency, µM (titrated, usually from 53.6 µM), without a hit: at the highest dose activity change, negative = inhibition, actives largely listed as inhibitors | 5.4% of 310,000 active | AID 2551, 2010; note: nearly all actives have a fitted effect of over 60% in size
Target sequence (P51450 whole entry, looked up, the tested form may be a part): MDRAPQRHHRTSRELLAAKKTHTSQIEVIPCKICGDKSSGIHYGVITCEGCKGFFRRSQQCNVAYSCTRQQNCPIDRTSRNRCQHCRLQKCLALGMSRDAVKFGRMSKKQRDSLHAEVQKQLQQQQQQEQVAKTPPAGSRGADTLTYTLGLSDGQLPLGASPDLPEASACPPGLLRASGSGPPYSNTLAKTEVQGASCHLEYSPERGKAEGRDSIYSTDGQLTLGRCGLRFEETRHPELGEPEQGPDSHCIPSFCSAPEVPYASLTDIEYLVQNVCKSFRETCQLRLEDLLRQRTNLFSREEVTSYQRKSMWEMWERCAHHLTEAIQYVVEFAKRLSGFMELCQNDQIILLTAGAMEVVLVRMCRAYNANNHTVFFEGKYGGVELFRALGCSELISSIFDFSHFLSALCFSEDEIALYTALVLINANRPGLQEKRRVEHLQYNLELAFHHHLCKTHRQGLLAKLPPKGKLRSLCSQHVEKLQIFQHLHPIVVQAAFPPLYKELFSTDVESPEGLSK
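Drosophila S2 cells stably expressing Gal4-DBD/mouse RORγ fusion under metallothionein promoter plus UAS-luciferase; compound 1 h, then 700 uM CuSO4 induction for 20 h at ambient temperature; inhibition read as reduced luminescence.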
Numbers without * were called inactive; ? = inconclusive; · = no result given; ! = not confirmed by another sample; [ ] = another dose, or the depositor's remark. A selection: hits, their analogues and other compounds. The true share with any hit is near 6.2%. Calls come from the whole dose curve; as a rule, active = well fitted curve in the direction sought with a large enough effect; inconclusive = small, poorly fitted or top-dose-only effect, or another doubt; inactive = no such curve, though single readings can be large; an effect the other way counts as inactive or inconclusive. % is set by controls: 0 for no effect and ±100 for the full control effect; potency is the fitted concentration of half-maximal effect.

SMILES	KinaseGlo FLuc	VP16 counter	RORg inh
COc1cnc(-c2ccccn2)nc1Sc1ccc(F)cc1	-1%	3.5µM*	-29%
O=C(O)c1ccc2c(c1)C(=O)N([C@H](Cc1ccccc1)C(=O)O)C2=O	·	-2%	1%
COCCN1C(=S)N[C@@H](c2cccc(F)c2)C(C(=O)OC)=C1C	·	11µM*!	3.5µM*!
O=C(CCCN1C(=O)/C(=C/c2ccccc2Cl)SC1=S)NNC(=O)c1ccncc1	·	10µM*	?
COc1ccc(NC(=O)C(Cc2ccccc2)n2cccc2)c(OC)c1 (stereo unspecified)	·	2%	?
COc1ccc(N2C(=O)/C(=C/c3ccc([N+](=O)[O-])cc3)N=C2C)c(OC)c1	8%	7.9µM*	?
CC(C)(C)c1ccc(-c2noc(CCC(=O)NCC3CCCO3)n2)cc1 (stereo unspecified)	-2%	10µM*	1µM*
CC(Oc1ccc(Cl)cc1Cl)C(=O)NC(=S)N1CCc2ccccc21 (stereo unspecified)	5%	0.89µM*	0.71µM*
Cc1onc(-c2ccccc2)c1C(=O)N1CCN(c2ncccn2)CC1	-4%	10%	-20%
CCCN1CCN(CCCNC(=S)Nc2ccc(F)cc2)CC1	4%	-7%	?
CCOc1ccc(NS(=O)(=O)c2cc(NC(=O)CCS(=O)(=O)c3ccc(C)cc3)ccc2OC)cc1	-2%	-1%	?
CC12COC3(C(=O)Nc4ccccc4F)CC1CCC32C (stereo unspecified)	-4%	-2%[10 µM]	10µM*
O=C(NC(=S)Nc1ccc(N2CCOCC2)c(Cl)c1)c1cncc(Br)c1	-6%	0.56µM*	1µM*
CCc1c(C(=O)N/N=C/c2sccc2C)nnn1-c1nonc1N	·	10µM*	10µM*
O=C(NC1=NCCS1)c1cccs1	1%	11%	3%
C=CCn1c(C(C)NC(=O)c2ccccc2)n[nH]c1=S (stereo unspecified)	-1%	2%	?
O=c1[nH]c2ccc(NC(=S)Nc3ccccc3)cc2[nH]1	·	3%	-14%
Cc1ccnc(NS(=O)(=O)c2ccc(NC(=O)c3c(-c4ccccc4Cl)noc3C)cc2)n1	0%	2%	-1%
COc1ccc(O)c(/C=N/NC(=O)CSc2nnc(C)n2-c2ccccc2)c1	0%	-29%	7.9µM*
O=[N+]([O-])c1cc(/C=N/n2c(-c3ccncc3)n[nH]c2=S)ccc1Cl	-2%	-13%	-16%
CSC1=NCCN1C(=O)c1c(-c2c(F)cccc2Cl)noc1C	·	-6%	13%
c1ccc(COCc2ccccc2)cc1	·	-2%	1%
Cc1cc(NCCC(C)C)n2nc(C)c(-c3ccccc3)c2n1	-2%	-12%	-81%
COc1ccccc1NC(=O)C(=O)N1N=C(C(C)C)CC1(O)C(F)(F)F (stereo unspecified)	1%	?	10µM*
CC1SC(=NC(=O)c2ccncc2)NC1=O (stereo unspecified)	-1%	27%	14%
SMILES	KinaseGlo FLuc	VP16 counter	RORg inh
COc1ccccc1/C=C/C(=O)Oc1cccc2cccnc12	5%	5.6µM*	3.2µM*
Cc1cccc(C(=O)NNC(=O)c2c(O)c3ccccc3n(C)c2=O)c1	·	-32%	-26%
CC(C)C(NC(=O)C(C)N1C(=O)c2ccccc2C1=O)c1ccccc1 (stereo unspecified)	·	-3%	29%
Cc1cc(NS(=O)(=O)c2ccc(NC(=O)/C=C/c3ccccc3Cl)cc2)no1	·	20%	?
COc1ccc(CC(=O)N/N=C/c2c(C)n(C)c3ccccc23)cc1OC	·	-6%	-17%
CO[C@@H](CCO)C[C@H]1O[C@H](C(=O)OC(C)C)CC[C@@H]1C	0%	-14%	0%
CCN(CC)CCCn1c(-c2ccccc2)nc2c(N(CCOC)CCOC)nc(C)nc21	-4%	2%	-15%
Cn1nnc2cc(C(=O)Nc3ccc4ccccc4c3)ccc21	0%	2%	-5%
O=C1[C@H]2CCn3c(=O)n(-c4ccccc4)c(=O)n3[C@H]2[C@H](O)[C@H]2O[C@@H]12	·	-12%[10 µM]	2%[10 µM]
COc1cccc(-c2cncnc2NCc2ccccc2OC)c1	·	-9%	-8%
Cc1ccccc1/C=N/n1c(COc2ccccc2)n[nH]c1=S	·	?	4.5µM*
